Laboratory results from the supplement of paper PMC13380429.

System: Vero E6 infected with SARS-CoV-2
Assay: inhibition of SARS-CoV-2 cytopathic effect; higher = more antiviral protection, active = above 15
Conditions: 48 h

Measured: inhibition of SARS-CoV-2 cytopathic effect

Cc1cc(N2CCOCC2)cc2[nH]c(-c3c(NC[C@@H](O)c4cccc(Cl)c4)cc[nH]c3=O)nc12
inactive: 1 nM -1.74% | 8.33 nM -0.03% | 100 nM -2.39% | 833.33 nM -2.43% | 10000 nM -13.9%

CCCCCNC(=N)N/N=C/c1c[nH]c2ccc(OC)cc12 [tegaserod]
inactive: 1 nM -2.52% | 8.33 nM -0.54% | 100 nM -3.2% | 833.33 nM -3.82% | 10000 nM -1.44%

COc1cccc(-c2cc(NCc3ccc4c(c3)OCO4)nc(N)n2)c1
inactive: 1 nM 0.39% | 8.33 nM -1.05% | 100 nM 0.16% | 833.33 nM -2.75% | 10000 nM -1.99%

Cc1ncc[nH]1 [2-methylimidazole]
inactive: 1 nM -0.11% | 8.33 nM 1.86% | 100 nM 0.89% | 833.33 nM -3.06% | 10000 nM 0.33%

CC[C@H](/C=C/[C@@H](C)[C@H]1CC[C@H]2[C@@H]3CC=C4C[C@@H](O)CC[C@]4(C)[C@H]3CC[C@]12C)C(C)C [Stigmasterol (Stigmasterin)]
inactive: 1 nM 0.05% | 8.33 nM -0.75% | 100 nM 0.44% | 833.33 nM 0.29% | 10000 nM -0.01%

CC1(C)CCC(C)(C)c2cc(NC(=O)c3ccc(C(=O)O)cc3)ccc21 [tamibarotene]
inactive: 1 nM 4.56% | 8.33 nM 1.67% | 100 nM 1.5% | 833.33 nM 0.87% | 10000 nM 0.68%

O=S(=O)(Cc1ccccc1)Nc1ccc(-c2ccc3c(cnn3-c3ccc(F)cc3)c2)c(C(F)(F)F)c1
inactive: 1 nM 0.84% | 8.33 nM 1.44% | 100 nM -0.94% | 833.33 nM 2.01% | 10000 nM -3.81%

CC(C)(C)N1CCC(c2ccccc2)(c2ccccc2)CC1 [budipine]
inactive: 1 nM 0.7% | 8.33 nM 3.31% | 100 nM 2.48% | 833.33 nM -0.28% | 10000 nM 1.72%

CC(=O)Nc1ncc([N+](=O)[O-])s1 [nithiamide]
inactive: 1 nM -2.44% | 8.33 nM -2.01% | 100 nM -13.5% | 833.33 nM -2.95% | 10000 nM -1.53%

CCCNC(=O)N1N=C(c2ccc(N)cc2)c2cc3c(cc2C1C)OCO3 (stereo not given)
inactive: 1 nM -4.65% | 8.33 nM -0.41% | 100 nM 1.6% | 833.33 nM 0.9% | 10000 nM 4.48%

CC(OC(=O)OC1CCCCC1)OC(=O)C1=C(CSc2nnnn2CCN(C)C)CS[C@@H]2[C@H](NC(=O)Cc3csc(N)n3)C(=O)N12 (stereo not given in full) [cefotiam-cilexetil]
inactive: 1 nM -0.8% | 8.33 nM 0.27% | 100 nM 0.74% | 833.33 nM 0.5% | 10000 nM -0.94%

COc1ccc(/C=C\c2cc(OC)c(OC)c(OC)c2)cc1OP(=O)(O)O [fosbretabulin]
inactive: 1 nM 0.43% | 8.33 nM 0.77% | 100 nM -1.34% | 833.33 nM -0.84% | 10000 nM -0.38%

COc1cc(OC)cc(-c2ccc3c(-c4ccc(F)cc4)n[nH]c3n2)c1
inactive: 1 nM 12% | 8.33 nM -1.07% | 100 nM 2.95% | 833.33 nM 1.46% | 10000 nM -0.11%

COc1cc(C(=O)NCc2ccc(OCCN(C)C)cc2)cc(OC)c1OC [trimethobenzamide]
inactive: 1 nM -2.2% | 8.33 nM -1.41% | 100 nM 2.21% | 833.33 nM -1.81% | 10000 nM -0.65%

C1CCC(NC2CCCCC2)CC1 [dicyclohexylamine]
inactive: 1 nM 2.51% | 8.33 nM 6.58% | 100 nM 13.2% | 833.33 nM 0.43% | 10000 nM -2.8%

CC[N+](CC)(CCCNC1=CC(=O)C(NCCC[N+](CC)(CC)Cc2ccccc2)=CC1=O)Cc1ccccc1 [benzoquinonium-dibromide]
inactive: 1 nM -1.79% | 8.33 nM 1.05% | 100 nM -2.22% | 833.33 nM 0.21% | 10000 nM -1.78%

CC(Cc1ccccc1)(NC(=O)CN)c1ccccc1 (stereo not given) [remacemide]
inactive: 1 nM 0.2% | 8.33 nM 0.62% | 100 nM -0.89% | 833.33 nM 0.88% | 10000 nM 0.24%

C[C@H](N)Cc1cccc(O)c1 [gepefrine]
inactive: 1 nM 1.14% | 8.33 nM 1.71% | 100 nM 1.51% | 833.33 nM 1.38% | 10000 nM 0.56%
